Inconclusive results are not listed. Calls of active or inactive are those of the source. Calls come from the whole dose curve; as a rule, active = well fitted curve in the direction sought with a large enough effect in the repeat runs; inconclusive = weak or mixed curves; inactive = no such curve, though single readings can be large; an effect the other way counts as inactive or inconclusive.
experiment: qHTS RealTime-Glo MT Cell Viability Assay in HEK293 cells - 32 hour (AID 1224868); conditions: RealTime-Glo luminescence; series mostly up to 76.8 µM; activity change, negative = cytotoxic: at the top concentration; note: potency is the fitted concentration of half-maximal effect; for activity change, negative = cytotoxic: top concentration of the series differs between compounds
Outline: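 Cells + reagent dispensed (600 cells/well, HEK293) → 5 h at 37 C/5% CO2 → 23 nL compound in DMSO pinned → 40 h at 37 C → luminescence read at 0, 8, 16, 24, 32, 40 h.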
% is set by controls: 0 for no effect and ±100 for the full control effect.
Note: nearly all actives have a fitted effect of over 50% in size.

| Structure (SMILES) | activity change, negative = cytotoxic | Potency |
| --- | --- | --- |
| C[C@@H]1[C@H](O)[C@@H](C)/C=C/C=C\C=C\C=C\C=C\C=C\C=C\[C@H](O[C@@H]2O[C@H](C)[C@@H](O)[C@H](N)[C@@H]2O)C[C@@H]2O[C@](O)(C[C@@H](O)C[C@@H](O)[C@H](O)CC[C@@H](O)C[C@@H](O)CC(=O)O[C@H]1C)C[C@H](O)[C@H]2C(=O)O (stereo in doubt) | 3.52% (inactive) |  |
| O=CNNC=O | 6.65% (inactive) |  |
| CCN(CC)c1ccc(C(=C2C=CC(=[N+](CC)CC)C=C2)c2ccc(S(=O)(=O)O)cc2S(=O)(=O)[O-])cc1 | -0.842% (inactive) |  |
| O=C(/C=C/c1ccc([N+](=O)[O-])cc1)c1ccccc1 |  | 24.6 µM (active) |
| Nc1nc(-c2ccc([N+](=O)[O-])cc2)cs1 | -13.7% (inactive) |  |
| Cc1oc(=O)oc1COC(=O)[C@@H]1N2C(=O)[C@@H](NC(=O)[C@H](N)c3ccccc3)[C@H]2SC1(C)C | 7.51% [at 35.3 µM] (inactive) |  |
| C1=CCC2CC=CC2C1 (stereo unspecified) | 19% (inactive) |  |
| COc1cc(OC)c2ccc(=O)oc2c1 | -19.9% (inactive) |  |
| CC(C)C1CCC(C(=O)N[C@H](Cc2ccccc2)C(=O)O)CC1 (stereo partly specified) | 1.45% [at 35.3 µM] (inactive) |  |
| CCCCCCOC(=O)CCCCC | 2.56% (inactive) |  |
| C[C@@H]1C[C@H]2[C@@H]3CCC4=CC(=O)C=C[C@]4(C)[C@@]3(F)[C@@H](O)C[C@]2(C)[C@@]1(O)C(=O)COP(=O)(O)O | -19.7% (inactive) |  |
| CO[C@@H]1[C@@H](OC)[C@H](C)[C@@](O)(CC(=O)O)O[C@H]1[C@H](C)[C@H]1O[C@@]2(CC[C@@](C)([C@H]3CC[C@@](C)([C@@H]4O[C@@H]([C@H]5O[C@](C)(O)[C@H](C)C[C@@H]5C)C[C@@H]4OC4C[C@H](OC)[C@@H](OC)[C@H](C)O4)O3)O2)C[C@H](O)[C@H]1C (stereo partly specified) |  | 3.01 µM (active) |
| CCCCCCCCCCCCCCCC(=O)OCC | 15% (inactive) |  |
| COc1ccc(C(=O)NCc2ccc(OCCN(C)C)cc2)cc1OC | 1.12% [at 35.3 µM] (inactive) |  |
| CCC(CO)(CO)CO | 1.47% (inactive) |  |
| COc1ccc(-n2nc(C(F)F)cc2-c2ccc(S(C)=O)cc2)cc1 (stereo unspecified) | -25.6% (inactive) |  |

| Structure (SMILES) | activity change, negative = cytotoxic | Potency |
| --- | --- | --- |
| O=C(O)c1cc(Cl)cc(Cl)c1O | -3.74% (inactive) |  |
| C=CC(=O)NC(C)C | 9.71% (inactive) |  |
| CCCCOC(=O)CCCCC(=O)OCCCC | 0.568% (inactive) |  |
| CCCCC(CC)COS(=O)(=O)O (stereo unspecified) | 4.14% (inactive) |  |
| COC(C)(C)OC | 19.7% (inactive) |  |
| COc1ccc(C2C(=O)c3ccccc3C2=O)cc1 | 4.08% [at 35.3 µM] (inactive) |  |
| Cc1ccc(S(=O)(=O)NC(=O)NC2CCCCC2)cc1 | 8.88% [at 35.3 µM] (inactive) |  |
| CC1=CC[C@@]23C[C@@H]1C(C)(C)[C@@H]2CC[C@H]3C | 2.29% (inactive) |  |
| CCCCCCC(O)CCOC(C)=O (stereo unspecified) | 0.947% [at 200 µM] (inactive) |  |
| CC(=O)C(=O)CC(C)C | 12.2% (inactive) |  |
| O=C(O)CCS | 9.66% (inactive) |  |
| CC(=O)c1ccc[nH]1 | -0.659% (inactive) |  |
| CC(C)(O)CCc1ccccc1 | -7.51% (inactive) |  |
| COc1ccc(C)cc1 | 9.6% (inactive) |  |
| CCN(CC)C(=O)N1CCN(C)CC1 | 5.58% [at 35.3 µM] (inactive) |  |

experiment: A CellTox Green Cytotoxicity Assay to monitor cytotoxicity in HEK293 cells - 0 hour (AID 1224869); conditions: CellTox Green fluorescence; series mostly up to 76.8 µM; cytotoxicity: at the top concentration
Outline: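 HEK293 cells, 600/well, were preincubated 5 hours and then exposed to compounds at 37 C for up to 40 hours. A cell-impermeant cyanine dye staining dead-cell DNA was read by fluorescence at 0, 8, 16, 24, 32 and 40 h time points.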

| Structure (SMILES) | cytotoxicity |
| --- | --- |
| CCOC(=O)c1ccc(NC(=O)CN2CCCCC2)cc1 | -2.69% [at 35.3 µM] (inactive) |
| C[C@@H]1[C@H](O)[C@@H](C)/C=C/C=C\C=C\C=C\C=C\C=C\C=C\[C@H](O[C@@H]2O[C@H](C)[C@@H](O)[C@H](N)[C@@H]2O)C[C@@H]2O[C@](O)(C[C@@H](O)C[C@@H](O)[C@H](O)CC[C@@H](O)C[C@@H](O)CC(=O)O[C@H]1C)C[C@H](O)[C@H]2C(=O)O (stereo in doubt) | 7.99% (inactive) |
| CCOc1ncc(F)c(=O)[nH]1 | -0.526% [at 35.3 µM] (inactive) |
| CC1CCC(C(C)CS)CC1S (stereo unspecified) | -3.94% (inactive) |
| O=CNNC=O | 5.6% (inactive) |
| CC[C@H]1OC(=O)[C@H](C)[C@@H](O[C@H]2C[C@@](C)(OC)[C@@H](O)[C@H](C)O2)[C@H](C)[C@@H](O[C@@H]2O[C@H](C)C[C@H](N(C)C)[C@H]2O)[C@](C)(O)C[C@@H](C)/C(=N\OCOCCOC)[C@H](C)[C@@H](O)[C@]1(C)O | -0.2% [at 35.3 µM] (inactive) |
| CCN(CC)c1ccc(C(=C2C=CC(=[N+](CC)CC)C=C2)c2ccc(S(=O)(=O)O)cc2S(=O)(=O)[O-])cc1 | -18.8% (inactive) |
| O=C(/C=C/c1ccc([N+](=O)[O-])cc1)c1ccccc1 | 0.954% (inactive) |
| Nc1nc(-c2ccc([N+](=O)[O-])cc2)cs1 | -6.39% (inactive) |
| CC(C)(C)S | -2.87% (inactive) |
| C1=CCC2CC=CC2C1 (stereo unspecified) | -1.47% (inactive) |
| COc1cc(OC)c2ccc(=O)oc2c1 | -1.09% (inactive) |
| CC(C)C1CCC(C(=O)N[C@H](Cc2ccccc2)C(=O)O)CC1 (stereo partly specified) | -0.169% [at 35.3 µM] (inactive) |
| CCCCCCOC(=O)CCCCC | 0.624% (inactive) |
| C[C@@H]1C[C@H]2[C@@H]3CCC4=CC(=O)C=C[C@]4(C)[C@@]3(F)[C@@H](O)C[C@]2(C)[C@@]1(O)C(=O)COP(=O)(O)O | -4.8% (inactive) |
| CO[C@@H]1[C@@H](OC)[C@H](C)[C@@](O)(CC(=O)O)O[C@H]1[C@H](C)[C@H]1O[C@@]2(CC[C@@](C)([C@H]3CC[C@@](C)([C@@H]4O[C@@H]([C@H]5O[C@](C)(O)[C@H](C)C[C@@H]5C)C[C@@H]4OC4C[C@H](OC)[C@@H](OC)[C@H](C)O4)O3)O2)C[C@H](O)[C@H]1C (stereo partly specified) | -0.375% [at 35.3 µM] (inactive) |
| CCCCCCCCCCCCCCCC(=O)OCC | -0.842% (inactive) |
| CC(=O)NNC(C)=O | -7.71% (inactive) |
| O=C(O)c1cc(Cl)cc(Cl)c1O | -0.226% (inactive) |
| C=CC(=O)NC(C)C | 2.06% (inactive) |
| CCCCOC(=O)CCCCC(=O)OCCCC | 2.19% (inactive) |
| COC(C)(C)OC | -1.47% (inactive) |
| COc1ccc(C2C(=O)c3ccccc3C2=O)cc1 | -8.07% [at 35.3 µM] (inactive) |
| Cc1ccc(S(=O)(=O)NC(=O)NC2CCCCC2)cc1 | -6.06% [at 35.3 µM] (inactive) |
| CC1=CC[C@@]23C[C@@H]1C(C)(C)[C@@H]2CC[C@H]3C | 22% (inactive) |
| CCCCCCC(O)CCOC(C)=O (stereo unspecified) | -10% [at 200 µM] (inactive) |
| O=C(O)CCS | -1.33% (inactive) |
| CC(C)(O)CCc1ccccc1 | -10.9% (inactive) |
| COc1ccc(C)cc1 | -0.965% (inactive) |
| CCN(CC)C(=O)N1CCN(C)CC1 | -7.08% [at 35.3 µM] (inactive) |

Reference: PubChem BioAssay (Tox21)
